High-throughput results as filed in PubChem.
Only some compounds are listed: those with a hit (about 9.9% of all), similar ones and a draw of the others.
KB-3-1 cytotox = kills parental KB-3-1 adenocarcinoma cells; KB-3-1 viability, CellTiter-Glo ATP luminescence, 72 h; Potency, µM (doses to about 46.1 µM), usual class: cytotoxic; hit rate 1.4% among 400,000; further: potency means the concentration at half of the fitted maximal effect; on the % scale 0 is the no-effect control and ±100 the full control effect; nearly all actives have a fitted effect of over 60% in size
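Screening of KB-3-1 cells (DMEM, 10% FBS, phenol-red free) ran from lowest to highest compound concentration; after 72 h at 37 °C viability was read luminescently and curves fitted.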
IL-1B inflam inh = inflammasome signaling inhibition, IL-1 beta readout; THP-1 LPS/ATP IL-1B secretion, AlphaLISA, 16 h; hits give low values; activity change, % at 57.5 µM; hit rate 4.7% among 360,000; AID 743279; in the data active means activity change below about -50%; inconclusive means mostly about -30% to -49%; further: on the % scale 0 is the no-effect control and ±100 the full control effect
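THP-1 cells pretreated 1 hr with compounds (up to 57.5 uM final), then stimulated with LPS (250 ng/mL final) plus ATP (1.25 mM final); secreted IL-1B measured by AlphaLISA after 16 hr, decreased signal indicating inhibition.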
MCF10A rereplic = inducers of DNA re-replication in MCF 10A breast cells; AID 624296; Potency, µM (top dose mostly 46.1 µM), inactives show top-dose activity, positive = re-replication, actives largely listed as activators; MCF 10A DNA re-replication, Hoechst nuclear intensity, 48 h; hit rate 2.9% among 350,000; further: potency means the concentration at half of the fitted maximal effect; % of control where 0% means no effect; nearly all actives have a fitted effect of over 50% in size
KB-V1 MDR tox = KB-V1 MDR subline cytotoxicity; hit rate 3.4% among 400,000; Potency, µM (top dose mostly 46.1 µM), most hits filed as cytotoxic; KB-V1 MDR cells viability, CellTiter-Glo, 72 h; further: potency means the concentration at half of the fitted maximal effect; on the % scale 0 is the no-effect control and ±100 the full control effect; nearly all actives have a fitted effect of over 60% in size
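Potencies derive from concentration-effect curves fitted to normalized luminescence (CellTiter-Glo) of KB-V1 cells treated for 72 h at 37 degrees C in phenol-red-free DMEM containing 10% FBS.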
SW480 rerep = induces DNA re-replication in SW480 colon adenocarcinoma cells; hit rate 1.8% among 340,000; Potency, µM (titrated, usually from 46.1 µM), inactives show at the highest dose re-replication activation, hits mostly activators; SW480 DNA re-replication, Hoechst DNA content imaging, 48 h; further: potency means the concentration at half of the fitted maximal effect; % of control where 0% means no effect; nearly all actives have a fitted effect of over 55% in size
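SW480 cells exposed to compounds for 48 hr at 37 C, 5% CO2, then Hoechst-stained 40 min. Nuclear DNA content imaged by fluorescence scanning (405 nm excitation, 500-530 nm emission); re-replication scored as increased high-intensity nuclei.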
An asterisk follows results filed as active; i = inactive; ? = inconclusive; · = no result given. Unless noted, the call rests on the fitted dose curve; in most records, active means well fitted curve in the direction sought with a large enough effect; inconclusive means small, poorly fitted or top-dose-only effect, or another doubt; inactive means no such curve, though single readings can be large; an effect the other way counts as inactive or inconclusive.

SMILES	KB-3-1 cytotox	IL-1B inflam inh	MCF10A rereplic	KB-V1 MDR tox	SW480 rerep
Cc1ccc2nc3c(c(N)c2c1)CCN3C	i	?	23.1µM*	i	28.0%
OCCN=C1CCCc2c1[nH]c1ccc(Cl)cc21	2.06µM*	13.8	12.9%	0.731µM*	-7.8%
COc1ccc2c(c1)c1c(c(=O)n(-c3cccc(C)c3)c(=O)n1CC(=O)Nc1c(C)cc(C)cc1C)n2C	i	·	·	i	·
CCOC(=O)c1cc(-c2ccccc2)nc2c(O)cccc12	i	8.0	29.4%	i	7.9%
O=C1C=CC(=Nc2ccc3c(c2)C(=O)c2ccccc2-3)O1	i	-1.9	6.7%	i	-3.5%
CCN(CCNCC(O)COCc1ccc(Cl)cc1)c1cccc(C)c1 (stereo not given)	i	·	62.9%	?	?
CC(C)c1ccc(NC(=S)N(C)CCc2ccccn2)cc1	i	-7.7	-2.9%	23.1µM*	-11.3%
O=C(c1ccccc1)C1CN(c2ccccc2)CC1c1ccc(Cl)cc1 (stereo not given)	i	12.3	1.0%	i	-4.9%
CC(C)(C)c1ccc(C(=O)NC2CCN(Cc3ccccc3)CC2)cc1	?	-27.0	-0.8%	i	16.4µM*
COc1cc(NC(=O)CSc2nnc3n2C(C)(C)Cc2ccccc2-3)cc(OC)c1	i	-9.3	14.3%	i	5.8%
CC(=O)Oc1ccc2occ(-c3ccccc3)c2c1	i	11.6	0.4%	i	5.2%
COc1ccc(N2CCN(C(=O)c3cc(=O)c4cc(C)ccc4o3)CC2)cc1	i	-5.6	11.0%	i	-12.0%
CCCC(=O)Nc1cc(-c2nn(C)c(=O)c3ccccc23)ccc1OC	?	14.9	17.5%	?	-5.4%
CCOc1ccccc1/C=C(\C#N)C1=CCCC1	i	-14.0	-1.6%	i	-10.4%
COc1ccc(C=O)cc1COc1ccc([N+](=O)[O-])c(C)c1	i	14.6	?	i	14.6µM*
COCCn1c(C)cc(C(=O)CSc2nc(C)cc(C)c2C#N)c1C	i	-51.9*	-3.5%	?	1.1%
CSc1ccc(/C=C/C(=O)c2c(O)cc(C)oc2=O)cc1	?	-19.5	?	i	18.4µM*
Cc1ccc(S(=O)(=O)NCc2ccncc2)cc1	?	42.4	?	i	?
C#CCOCCOCCOCCNc1nc(N2CCN(C(=O)CCCCCCCCCCNC(=O)[C@H](CCCCN)n3cc(CCCC(=O)O)nn3)CC2)nc(N2CCN(C(=O)CCCCCCCCCCNC(=O)[C@H](CCCN=C(N)N)n3cc(C[C@@H](C)CC)nn3)CC2)n1	?	-73.3*	?	?	-6.2%
N#Cc1c(Nc2ccccc2)[n+]([O-])c2ccc(Cl)cc2[n+]1[O-]	?	-20.3	16.2%	i	2.91µM*
CCOC(=O)C1CCCN(Cc2cn3c(-c4cccc(Br)c4)nnc3s2)C1 (stereo not given)	i	·	·	i	·
O=C(NC(=S)N1CCN(c2ccc([N+](=O)[O-])cc2)CC1)c1ccccc1Cl	i	-5.4	2.0%	i	4.1%
Cc1c(Cl)ccc2c(C(=O)NCCN3CCCCC3)cc(-c3ccccn3)nc12	i	-96.7*	?	?	?
COc1cccc(N(CC(=O)NC2CCCCC2)C(=O)c2snc(C(N)=O)c2N)c1	i	-60.9*	6.0%	?	-4.8%
CN(C)CCCNc1ncnc2sc(-c3ccccc3)cc12	?	-76.5*	24.1%	i	?
SMILES	KB-3-1 cytotox	IL-1B inflam inh	MCF10A rereplic	KB-V1 MDR tox	SW480 rerep
COc1cc(/C=N\NC(=O)CC#N)ccc1OC/C=C/c1ccccc1	i	-26.6	5.9%	i	?
COc1ccc(-n2c(SC)nc3sc4c(c3c2=O)CCN(C)C4)cc1	i	-6.7	?	i	14.6%
CCCc1nc2oc3c(=O)[nH]cnc3c2c2c1CCCC2	i	7.2	-0.2%	?	-693.0%
OCCCN=C1CCCc2c1[nH]c1ccc(Cl)cc21	9.2µM*	·	?	1.46µM*	-2.1%
CCOc1ccc(C(=O)COC(=O)c2c(-c3ccccc3)noc2C)cc1	?	28.9	6.51µM*	?	?
Cc1ccc(NS(=O)(=O)c2ccc(Cl)c(NC(=S)NC(=O)C3CCCCC3)c2)cc1Cl	i	-76.9*	8.2µM*	i	-66.1%
C/C(=N\N1CCN(c2ccccc2)CC1)c1ccc(O)cc1	i	-17.9	0.8%	i	-4.2%
CC1=C(C#N)C(=O)NC(=O)/C1=C/c1ccc(-c2ccc(S(N)(=O)=O)cc2)o1	i	21.1	-3.0%	?	-3.4%
COC(=O)c1cc(-c2ccc(C)o2)nc2ccccc12	i	-28.4	23.1µM*	?	16.4µM*
CCN(CC)S(=O)(=O)c1ccc(N/N=C(\C)c2ccncc2)nc1	i	-5.3	?	i	?
Cc1[nH]nc2ncc(C(=O)c3ccccc3O)cc12	i	-50.8*	15.4%	i	20.3%
Cc1nc(N2CCN(Cc3ccc4c(c3)OCO4)CC2)c2cc(-c3ccccc3)sc2n1	?	-62.4*	30.1%	i	?
CCOc1ccc(NC(=O)CN(C)C(=O)c2cn3ccccc3n2)cc1OCC	i	14.3	-0.6%	i	-2.3%
CC(C)OC(=O)CN1C(=O)S/C(=C/c2ccc(N3CCCCC3)o2)C1=O	i	-103.5*	26.4%	i	?
CCc1nc(SCC(=O)N2c3ccccc3Sc3ccccc32)c2ccccc2n1	i	?	4.9%	8.2µM*	8.1%
COCC(=O)Nc1ccc(S(=O)(=O)N2CCCC2)cc1	i	12.9	-0.5%	i	-0.5%
CCc1ccc(NC(=O)CC2C(=O)OCCN2CC)cc1 (stereo not given)	i	·	·	i	·
CC1Cc2ccccc2N1S(=O)(=O)c1ccc2c(c1)n(C)c(=O)c(=O)n2C (stereo not given)	i	23.1	16.1%	16.4µM*	0.8%
N#Cc1cnc(SCC(=O)c2ccccc2)nc1N	i	5.4	?	i	-21.8%
COc1ccc(Nc2cc(C)nc3ccc(C)cc23)cc1	i	-21.3	·	i	·
COc1cc(NS(=O)(=O)c2ccc(Br)s2)cc(OC)c1	?	38.5	5.2%	16.4µM*	0.5%
CCCn1c(=O)c(C(=O)NNC(=O)c2ccccc2Cl)c(O)c2ccccc21	?	75.7	?	9.2µM*	-18.1%
